High-throughput results as filed in PubChem.
An excerpt weighted towards active compounds, which were near 3% of everything screened.
KDM4E inh – inhibitors of human JMJD2E histone demethylase; JMJD2E catalytic domain, FDH-coupled NADH fluorescence (FDH is formaldehyde dehydrogenase); 1.6% of 230,000 active; B2RXH2; Potency, µM (doses to about 57.1 µM), for inactives: at the top dose activity change, negative = inhibition, most hits filed as inhibitors; active = well fitted inhibition curve with a large enough effect, not every such curve was filed as active; inconclusive = small, poorly fitted or top-dose-only effect, or another doubt; inactive = no such curve, though single readings can be large or run the other way;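 also: potency is read from the fitted curve at half-maximal effect; 0% = wells with enzyme and -100% = buffer wells without enzyme; nearly all actives have a fitted effect of over 50% in size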
Target sequence (B2RXH2 1-337 limits assumed): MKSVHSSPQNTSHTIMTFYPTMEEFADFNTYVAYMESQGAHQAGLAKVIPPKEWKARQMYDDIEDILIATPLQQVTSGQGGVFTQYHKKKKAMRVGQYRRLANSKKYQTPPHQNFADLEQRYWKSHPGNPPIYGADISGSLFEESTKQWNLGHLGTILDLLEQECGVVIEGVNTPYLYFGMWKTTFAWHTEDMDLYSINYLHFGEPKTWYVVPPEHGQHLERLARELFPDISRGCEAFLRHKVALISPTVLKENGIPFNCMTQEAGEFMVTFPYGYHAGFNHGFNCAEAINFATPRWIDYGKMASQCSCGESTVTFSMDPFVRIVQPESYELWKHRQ
Tau FP inhib – inhibitors of human tau fibril formation. K18 P301L tau heparin fibrillization, Alexa594 FP, 6 h. 0.39% of 280,000 active. Potency, µM (highest dose often 57.7 µM), for inactives: at the top dose activity, negative = inhibition, most hits filed as inhibitors. AID 1468. P10636; also: potency is read from the fitted curve at half-maximal effect; nearly all actives have a fitted effect of over 55% in size
Target sequence (P10636 561-689 P618L limits assumed): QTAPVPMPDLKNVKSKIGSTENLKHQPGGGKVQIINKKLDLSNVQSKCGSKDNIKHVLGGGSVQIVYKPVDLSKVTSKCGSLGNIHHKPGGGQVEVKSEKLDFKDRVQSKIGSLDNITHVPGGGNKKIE
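Steps: dispense K18 P301L tau (15 uM plus 0.24 uM Alexa 594 tracer, final) in pH 7 sodium acetate; add compound; add heparin (20 uM final); incubate 6 hr, 37 C; add ThT (30 uM final); after 1 hr ambient, read FP.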
Tau ThT inhib – blocks human tau fibril formation measured by thioflavin T | recombinant tau K18 P301L, heparin-induced fibrillization, ThT fluorescence | 2.1% of 270,000 active | P10636 | Potency, µM (highest dose often 57.4 µM), inactives show top-dose activity, negative = inhibition, hits mostly inhibitors | AID 1460; also: potency is read from the fitted curve at half-maximal effect; nearly all actives have a fitted effect of over 55% in size
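Aggregation was driven by heparin (20 uM final) acting on recombinant tau […] bearing P301L in 100 mM sodium acetate pH 7; fibrils were detected with Thioflavin T.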
Tau fluor cs – counter-screen for tau fibril formation inhibitors; tau K18 P301L Alexa594 fluorescence, heparin fibrillization; Potency, µM (top dose mostly 57.7 µM), inactives show at the top dose activity change, negative = decrease; 0.93% of 280,000 active; AID 1463; also: potency is read from the fitted curve at half-maximal effect; nearly all actives have a fitted effect of over 55% in size
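Human tau K18 P301L (15 uM unlabeled, 0.24 uM Alexa 594-labeled) in 100 mM sodium acetate pH 7 with 20 uM heparin, 6 hr at 37 C. ThT 30 uM added, 1 hr ambient; Alexa 594 FP and total fluorescence read at 555/632 nm.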
FBPA coupling cs – coupling enzyme interference in Giardia aldolase counter-screen; activity change, negative = inhibition, % at 58.2 µM, hits read low; coupling enzyme system counterscreen, AmpLite Red fluorescence; AID 2472; 0.67% of 290,000 active; in the data active = activity change below about -30%
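Counterscreen lacking aldolase: glyceraldehyde-3-phosphate coupling-enzyme reagent preincubated 10 min at RT with compound (at 57.5 uM final), then substrate/coupling system with AmpLite Red added; fluorescence read at 525/598 nm after 20 min RT.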
The depositor's hits bear a star; [ ] = another dose, or the depositor's remark. Unless noted, calls follow the shape of the dose curve; as a rule, active = well fitted curve in the direction sought with a large enough effect; inconclusive = small, poorly fitted or top-dose-only effect, or another doubt; inactive = no such curve, though single readings can be large; an effect the other way counts as inactive or inconclusive. Unless noted, % is scaled to controls: 0 for no effect and ±100 for the full control effect.

`O=C(Nc1ccc2ccccc2c1)c1ccc(Cl)cc1Cl` gave KDM4E inh inconclusive, Tau FP inhib -4.5%, Tau ThT inhib inconclusive, Tau fluor cs -27.1% and FBPA coupling cs 1.0.
COc1cc(/C=C(\C#N)C(=O)NCCc2ccccc2)cc(OC)c1O was read as KDM4E inh -12.7%, Tau FP inhib 1.9%, Tau ThT inhib inconclusive, Tau fluor cs -29.1% and FBPA coupling cs -2.7.
`O=C(N/N=C/c1cccc([N+](=O)[O-])c1)c1ccc(Br)cc1` gave KDM4E inh -3.5%, Tau FP inhib -5.2%, Tau ThT inhib inconclusive, Tau fluor cs -9.9% and FBPA coupling cs 1.6.
`CCCCCCCCCCCCCC/C(C(=O)O)=C(\C)C(=O)O` gave FBPA coupling cs -4.1.
`COc1ccc(C2=Nn3c(nnc3-c3cccc(OC)c3OC)SC2)cc1` gave FBPA coupling cs 2.6.
COc1ccc(/C=C\c2onc(C)c2S(=O)(=O)N2CCC(C(=O)Nc3cccc(OC)c3)CC2)cc1 was read as Tau FP inhib inconclusive, Tau ThT inhib -0.5% and Tau fluor cs inconclusive.
Screening CN(C)c1ccc(NC(=O)CN2CCC(NC(=O)C3CCCCC3)CC2)cc1 returned FBPA coupling cs -0.7.
Screening CCC1(C)Cc2c(C#N)c(N)n(-c3ccccc3)c(=S)c2CO1 (configuration not stated) returned KDM4E inh -4.7%, Tau FP inhib -9.1%, Tau ThT inhib 9.3%, Tau fluor cs 4.4% and FBPA coupling cs 1.1.
CC[C@@H]1C(c2ccc(F)cc2)=NN(c2ccccc2)[C@H]1C(=O)N1CCOC1=O was read as Tau FP inhib -4.2%[81.3 µM], Tau ThT inhib -10.2%[81.4 µM], Tau fluor cs inconclusive and FBPA coupling cs -1.5.
O=C(/C=C/c1ccc(O)cc1)OC[C@H]1O[C@@H](Oc2c(-c3ccc(O)cc3)oc3cc(O)cc(O)c3c2=O)[C@H](O)[C@@H](O)[C@@H]1O was read as FBPA coupling cs 1.5.
Screening COC(=O)CCSc1cc(NCCOC(C)=O)c([N+](=O)[O-])c2nonc12 returned KDM4E inh 1.5%, Tau FP inhib -10.1%, Tau ThT inhib 11.2µM*, Tau fluor cs inconclusive and FBPA coupling cs -4.9.
For O=[N+]([O-])c1ccc(N/N=C2\CC3CC=CC23)cc1 (configuration not stated) the results were KDM4E inh -3.9%, Tau FP inhib 5.9%, Tau ThT inhib 14.1µM*, Tau fluor cs inconclusive and FBPA coupling cs 3.7.
For COc1ccc(N(C(=O)c2ccc(Cl)cc2)S(=O)(=O)c2ccc(C)cc2)cc1 the results were Tau FP inhib -11.0%, Tau ThT inhib -8.9% and Tau fluor cs -17.7%.
Screening Cc1nn(-c2ccccc2)c(N)c1N=Nc1cccc(S(=O)(=O)N2CCOCC2)c1 returned KDM4E inh -17.1%, Tau FP inhib 5.7%, Tau ThT inhib inconclusive, Tau fluor cs inconclusive and FBPA coupling cs -2.3.
For COc1cc(NC(=O)N2CCC(CN3CCOCC3)CC2)cc(OC)c1OC the results were Tau FP inhib 4.3%, Tau ThT inhib 4.6% and Tau fluor cs 1.6%.
CCN(c1ccc(OC)cc1)S(=O)(=O)c1ccc2[nH]c3c(c2c1)CCCCC3 was read as Tau FP inhib 0.7%, Tau ThT inhib -6.9% and Tau fluor cs 10µM*[quencher].
For COc1ccc(/C=N/NC(=O)c2cccc([N+](=O)[O-])c2)cc1OC(=O)c1ccccc1 the results were KDM4E inh -3.7%, Tau FP inhib -5.0%, Tau ThT inhib -20.8%, Tau fluor cs 11.2µM*[quencher] and FBPA coupling cs 6.3.
For COc1ccc2[nH]cc(/C=N/NS(=O)(=O)c3ccc(C)cc3)c2c1 the results were KDM4E inh 0.6%, Tau FP inhib 15.3%, Tau ThT inhib inconclusive, Tau fluor cs 12.6µM*[quencher] and FBPA coupling cs -2.6.
For CCOC(=O)c1c(C)[nH]c(N=Nc2ccccc2)c1C the results were KDM4E inh -4.4%, Tau FP inhib inconclusive, Tau ThT inhib 7.94µM*, Tau fluor cs inconclusive and FBPA coupling cs -1.4.
Cc1ccccc1Nc1nc(-c2sc(NC(=O)c3ccc([N+](=O)[O-])cc3)nc2C)cs1 was read as KDM4E inh 4.1%, Tau FP inhib 2.2%, Tau ThT inhib 3.98µM*, Tau fluor cs 10µM*[quencher] and FBPA coupling cs 0.2.
Screening Cc1ccc(S(=O)(=O)N(C(=O)c2ccncc2)c2ccc(OC(=O)c3ccncc3)c3ccccc23)cc1 returned KDM4E inh 15.8µM*, Tau FP inhib inconclusive, Tau ThT inhib 25.1µM*, Tau fluor cs inconclusive and FBPA coupling cs -8.2.
For COc1c(O)ccc(/C=C(\C#N)c2nc3ccccc3[nH]2)c1[N+](=O)[O-] the results were KDM4E inh inconclusive, Tau FP inhib 8.7%, Tau ThT inhib 7.08µM*, Tau fluor cs inconclusive and FBPA coupling cs -17.1.
`Cc1ccc(S(=O)(=O)c2nc(C(C)(C)C)oc2N2CCOCC2)cc1` gave KDM4E inh inconclusive, Tau FP inhib 39.8µM*, Tau ThT inhib inconclusive, Tau fluor cs -15.6% and FBPA coupling cs 7.5.
COc1cc(/C=N/Nc2nc(-c3ccc(S(=O)(=O)N(C)C)cc3)cs2)ccc1O was read as KDM4E inh -12.5%, Tau FP inhib 2.7%, Tau ThT inhib 10µM*, Tau fluor cs 12.6µM*[quencher] and FBPA coupling cs -0.3.
Screening Cc1ccc(NC2Sc3ccccc3NC2=O)cc1 (configuration not stated) returned KDM4E inh 22.4µM*, Tau FP inhib inconclusive, Tau ThT inhib 15.8µM*, Tau fluor cs -21.6% and FBPA coupling cs -2.6.
NS(=O)(=O)c1ccc(NS(=O)(=O)c2ccc3c(c2)OCCO3)cc1 was read as FBPA coupling cs 3.3.
O=C1CSC(=S)N1c1cccnc1 was read as KDM4E inh -18.9%, Tau FP inhib -6.7%, Tau ThT inhib inconclusive, Tau fluor cs -3.1% and FBPA coupling cs 0.2.
CCCC1=NN2C(=N)/C(=C\c3ccc(SCc4ccco4)o3)C(=O)N=C2S1 was read as KDM4E inh inconclusive, Tau FP inhib -11.5%, Tau ThT inhib 10µM*, Tau fluor cs -26.7% and FBPA coupling cs 4.3.
O=C(Oc1ccc2c(=O)c(Oc3ccc4ccccc4c3)coc2c1)c1cncc(Br)c1 was read as KDM4E inh 11.2µM*, Tau FP inhib 2.8%, Tau ThT inhib -11.9%, Tau fluor cs -7.4% and FBPA coupling cs -3.3.
For O=C(COC(=O)c1ccccn1)c1cccc(Br)c1 the results were FBPA coupling cs 0.1.
CC1=[N+](C)c2ccc3ccccc3c2C1(C)C was read as KDM4E inh inconclusive, Tau FP inhib 1.2%, Tau ThT inhib 14.1µM*, Tau fluor cs inconclusive and FBPA coupling cs -13.8.
`O=C1Nc2ccccc2C1=Nc1cccc([N+](=O)[O-])c1` gave FBPA coupling cs -1.2.
